Source: PubChem BioAssay (National Center for Advancing Translational Sciences (NCATS))
Rab9 prom act: qHTS Assay for Rab9 Promoter Activators; Potency, µM (doses to about 9.22 µM), hits mostly activators; 320,000 compounds, 2.8% hits; Huh7 Rab9 promoter-luciferase reporter, luminescence, 24 h; AID 485297, 2010; note: nearly all actives have a fitted effect of over 60% in size
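Stable Rab9-luc Huh7, 1500 cells/well, 2 h settle; cmpd in DMSO, 24 h, 37 °C/5% CO2; luciferase reagent 10 min RT; luminescence.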
SMN2 splice up: qHTS Assay for Enhancers of SMN2 Splice Variant Expression. HEK293 SMN2-luciferase splicing reporter, luminescence, 30-36 h. Potency, µM (series often up to 46.1 µM), usual class: activators. 210,000 compounds, 2.8% hits. AID 1458, 2008; note: nearly all actives have a fitted effect of over 55% in size
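HEK293 cells carry an SMN2 minigene-luciferase reporter in which exon 7 inclusion puts luciferase in frame. Cells were seeded at 2000 cells/well, attached for 10-12 hours, then exposed to compounds for 30-36 hours at 37C before ONE-Glo luminescence.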
ELG1 genotoxic: qHTS screen for small molecules that induce genotoxicity in human embryonic kidney (HEK293T) cells expressing luciferase-tagged ELG1 | Potency, µM (doses to about 46 µM), most hits filed as activators | HEK293T ELG1-luciferase reporter, luminescence, 16 h | 330,000 compounds, 1.3% hits; note: nearly all actives have a fitted effect of over 60% in size
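Reporter readout depends on ELG1 protein level, which increases with genetic stress. After 16 hr compound exposure at 37 °C, luciferase activity was quantified using ONE-Glo.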
FLuc counter: qHTS profiling assay for firefly luciferase inhibitor/activator using purifed enzyme and Km concentrations of substrates (counterscreen for miR-21 project); purified FLuc, Km substrates, luminescence inhibition; Potency, µM (doses to about 57.5 µM), actives largely listed as inhibitors; Luciferin 4-monooxygenase (Photinus pyralis), P08659; 360,000 compounds, 6.9% hits; note: nearly all actives have a fitted effect of over 55% in size
Target sequence (P08659 whole entry, looked up): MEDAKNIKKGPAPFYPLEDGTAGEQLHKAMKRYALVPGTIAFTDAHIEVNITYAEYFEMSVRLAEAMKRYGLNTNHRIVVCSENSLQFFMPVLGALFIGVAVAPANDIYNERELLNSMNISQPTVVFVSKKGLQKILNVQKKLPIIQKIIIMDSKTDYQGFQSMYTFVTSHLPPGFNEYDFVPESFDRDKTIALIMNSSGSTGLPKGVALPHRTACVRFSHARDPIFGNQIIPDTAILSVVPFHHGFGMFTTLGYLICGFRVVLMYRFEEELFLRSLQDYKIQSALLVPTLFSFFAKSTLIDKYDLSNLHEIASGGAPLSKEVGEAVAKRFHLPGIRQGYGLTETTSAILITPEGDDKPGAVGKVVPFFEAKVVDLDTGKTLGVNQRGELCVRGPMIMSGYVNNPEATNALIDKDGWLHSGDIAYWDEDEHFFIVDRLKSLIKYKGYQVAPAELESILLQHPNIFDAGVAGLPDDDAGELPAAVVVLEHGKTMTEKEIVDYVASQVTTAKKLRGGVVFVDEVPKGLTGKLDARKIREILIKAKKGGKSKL
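Purified P. pyralis luciferase, 10 nM final, with Km-level 10 uM D-luciferin and 10 uM ATP in 50 mM Tris acetate pH 7.5, 10 mM Mg acetate, 0.01% Tween-20, 0.05% BSA; 6-point qHTS titration about 60 µM downward; luminescence read.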
NPC1 prom act: qHTS Assay for NPC1 Promoter Activators | Huh7 NPC1 promoter luciferase reporter, 24 h | Potency, µM (series often up to 9.22 µM), actives largely listed as activators | 320,000 compounds, 2.4% hits; note: nearly all actives have a fitted effect of over 60% in size
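Cells: Huh7 expressing luciferase under the NPC1 promoter, 1500/well. Seeded 2 h, compound added, incubated 24 h at 37 °C. Luciferase reagent, 10 min ambient, then luminescence.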
Numbers stand for hits; - = inactive; ? = inconclusive; . = no result given; [ ] = another dose, or the depositor's remark. Most compounds without a hit are left out; they make up all but 7.4% or so of the library. Calls come from the whole dose curve; as a rule, active = well fitted curve in the direction sought with a large enough effect; inconclusive = small, poorly fitted or top-dose-only effect, or another doubt; inactive = no such curve, though single readings can be large; an effect the other way counts as inactive or inconclusive.

SMILES | Rab9 prom act | SMN2 splice up | ELG1 genotoxic | FLuc counter | NPC1 prom act
CSc1nc2ccc(Br)cc2[nH]1 | - | - | - | - | -
COc1ccc(N(C(=O)c2ccc(S(=O)(=O)N3CCCC3)cc2)C2C=CS(=O)(=O)C2)cc1 (centres undefined) | - | . | - | - | -
COc1ccc(/C=C2/SC(=S)N(CCCC(=O)N3CCN(C)CC3)C2=O)cc1 | - | . | - | 21µM | -
C=C(C)C(=O)/C=C/c1ccc(Br)cc1 | . | - | . | . | .
O=C(NCc1ccccc1Cl)C1CCCN(c2nc3ccsc3c(=O)s2)C1 (centres undefined) | - | - | - | - | -
COc1ccc(Cc2ccc3[nH]c(=O)cc(C)c3c2)cc1S(=O)(=O)O | . | -[9.22 µM] | . | . | .
COc1ccc(CNC(=O)CCCN2C(=O)CSc3c2c(C)nn3-c2ccccc2)c(OC)c1 | . | . | . | - | .
CCOc1ccc(/C=C2/SC(=S)N(C(C(=O)O)c3ccccc3)C2=O)cc1OCC (centres undefined) | - | - | - | ? | -
COc1ccc(NC(=O)c2cnn(-c3ccccc3)c2C)cc1OC | ? | . | ? | 11µM | 2.8µM
COC(=O)c1c(NC(=O)C2CC2)sc(C(=O)Nc2ccccc2)c1C | ? | 1.12µM | - | ? | ?
Cc1ccc2nc(-c3ccc(NC(=O)COCC(=O)O)cc3)sc2c1 | ? | . | ? | 1.2µM | ?
CC(C)CC(=O)Nc1ccc(S(=O)(=O)Nc2cc3c(cc2N2CCOCC2)n(C)c(=O)c(=O)n3C)cc1 | . | . | . | - | .
CC(=O)Nc1ccc(NC(=O)COC(=O)c2c3c(nc4ccccc24)CCN(Cc2ccccc2)C3)cc1 | - | . | - | 8.5µM | -
CC(=O)Nc1ccc(S(=O)(=O)Nc2cccc(-c3ccc(N4CCC(C)CC4)nn3)c2)cc1 | . | . | . | 0.54µM | .
Cc1ccc(-c2nc3cc(NC(=O)c4cc5ccccc5o4)ccc3o2)cc1 | . | - | . | - | .
Oc1ccccc1/C=N/Nc1nccnc1Cl | - | - | 13µM | 17µM | -
CC(C)(Oc1ccc(CCNC(=O)c2ccc(-c3ccc(Cl)cc3)o2)cc1)C(=O)O | - | - | - | 24µM | -
CCC(=O)Nc1nc2ccc3nc(C)sc3c2s1 | 4µM | 11µM | 8.2µM | ? | ?
C/C(=N\NC(=O)c1ccccc1[N+](=O)[O-])c1c(O)cc(C)oc1=O | - | - | - | - | -
CC(=O)c1ccc(OC(=O)c2cc3ccccc3oc2=O)cc1 | - | - | - | - | -
Cc1ccc(-n2nc3ccc(NC(=O)c4oc5ccc(C)cc5c4C)cc3n2)cc1 | . | - | . | - | .
O=C(Nc1ccc2c(c1)OCCO2)c1ccccc1F | 0.56µM | 13µM | 1.8µM | 3.4µM | 0.79µM
CCCCCC(=O)Nc1ccc(-c2csc(C)n2)cc1 | ? | ? | - | 15µM | -
COc1ccc(OC)c(CNC(=O)c2ccc(NC(=O)c3nsc4ccccc34)cc2)c1 | . | . | . | 6.75µM | .
O=C(CCC(=O)c1cccs1)OCC(=O)c1ccc(F)cc1 | . | . | - | . | .
SMILES | Rab9 prom act | SMN2 splice up | ELG1 genotoxic | FLuc counter | NPC1 prom act
Cc1ccc2oc(-c3cccc(NC(=O)/C=C/c4cccc([N+](=O)[O-])c4)c3C)nc2c1 | 4.5µM | 13µM | - | 3.4µM | ?
Cc1c2cccc(Sc3ccccc3)c2c2c3c(cccc13)[S+](c1ccccc1)C2 (centres undefined) | . | -[9.22 µM] | . | . | .
Cc1csc(NC(=O)Cc2c[nH]c3ccccc23)n1 | - | - | ? | ? | -
COc1ccc(NC(=O)c2ccc(CNS(=O)(=O)c3ccc4c(c3)C(C)(C)C(=O)N4C)cc2)cc1 | . | . | . | - | .
Cc1cccc(NC(=O)c2ccc(C(=O)Nc3cccc(C)c3)nc2)c1 | - | - | - | - | -
CC(C)(CO)NC(=O)c1ccc2c(c1)C(=O)c1ccccc1-2 | ? | . | 23µM | 19µM | 2.5µM
Cc1cc(/C=C2\SC(=S)N(C)C2=O)c(C)n1-c1cccc(O)c1 | - | . | ? | 1.07µM | ?
C[C@]12CCC(=O)C=C1C=C[C@@H]1[C@@H]2CC[C@@]2(C)[C@H]1CC[C@@]21CCC(=O)O1 | - | . | - | - | -
O=C(Nc1ccccc1Cl)NC1CCCCCCC1 | ? | . | ? | 13µM | ?
C[C@H](CO)N1C[C@H](C)[C@@H](CN(C)C(=O)Nc2ccc(C(F)(F)F)cc2)Oc2c(NS(=O)(=O)c3ccc(F)cc3)cccc2C1=O | . | . | - | . | .
COC(=O)c1ccc(C(=O)Nc2ccc3nc(-c4ccncc4)[nH]c3c2)cc1 | - | . | - | - | -
CC(C)(C)c1csc(NNC(=O)c2ccc(Br)cc2)n1 | - | - | - | ? | -
COCCn1ccc(O)c(Cc2ccccc2)c1=O | - | - | - | - | -
C=CCOC(=O)Cn1cnc2c(sc3nc(C)cc(C)c32)c1=O | ? | . | ? | 11µM | ?
CCCOc1cccc(C(=O)N/N=C/c2ccoc2)c1 | - | . | ? | 13µM | -
COc1ccc2oc(-c3ccc(C)c(NC(=O)c4ccc(N5CCOCC5)c([N+](=O)[O-])c4)c3)nc2c1 | - | - | ? | 6.01µM | -
Cc1ccc(OCc2nc(-c3cccs3)no2)c([N+](=O)[O-])c1 | 0.25µM | 2.8µM | ? | 0.76µM | 0.4µM
CC(C)NC(=O)c1ccc2c3n(nc2c1)-c1ccccc1CO3 | ? | . | ? | 0.43µM | 0.28µM
NC(=O)c1ccccc1N/C=C/C(=O)c1ccc(F)cc1 | 1µM | 17.8µM | ? | 0.757µM | 0.708µM
CC(=O)c1ccccc1NC(=O)COC(=O)c1cc2ccccc2[nH]1 | - | . | - | - | -
